# From PubChem BioAssay
# Results filed as inconclusive are left out. Active and inactive are the calls of the source. Cut-off read from the data, not from the text of the source, unless noted: active = inhibition above about 80%; inactive = the rest. Peptide text beside a SMILES is read from it.
# What was measured:
# [1] = system: Aerobactin synthetase IucA (Klebsiella pneumoniae); assay: inhibition of K. pneumoniae IucA enzyme – biochemical, Tocris library, absorbance (AID 1345561; call rule not given here;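 note: 100% = enzyme without compound and 0% = no enzyme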); conditions: purified IucA enzyme assay, absorbance (OD) read-out; stronger effect = lower value;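 tested at 8 µM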
# [2] = chitosan synthesis blockers in C. neoformans – flow cytometry, Cibacron Brilliant Red staining (AID 1347148; call rule not given here;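 note: compound exposure lasted three days at 37 degrees C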); conditions: Cryptococcus neoformans chitosan, stronger effect = lower value; at 10 µM unless noted
# [3] = viability loss in pontine glioma line – cell-based, SU-DIPG-XXV, MIPE5.0, CellTiter-Glo, qHTS, dose response (AID 1347065; cut-off not given, nearly all actives have AC50 up to about 26 µM;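 note: cells exposed to compound for 48 hours before ATP readout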); conditions: CellTiter-Glo ATP luminescence
# [4] = compounds altering HSF1 focus formation in cells – imaging, Selleck Cancer Library (AID 1347162; in the data active = plate-normalised HSF1 focus index below about 0.46); conditions: human cells, HSF1 nuclear foci imaging, at 10 µM; SSMD: measured here: HSF1 foci SSMD mean; cell count: measured here: cell number; plate-normalised HSF1 focus index: stronger effect = lower value
# [5] = target: Huntingtin (Homo sapiens) (UniProt P42858); assay: mutant huntingtin aggregation blockers – QA1, dose response (AID 1584); conditions: in vitro mutant huntingtin aggregation assay; confirmation test; at 10 µM; stronger effect = lower value
# [6] = growth inhibition, single agents and combos, CRL2098, cell-based, BGB or cisplatin IC20 combos, synergistic combos for chromothripsis tumors (AID 1671454); conditions: CRL2098 osteosarcoma cells, drug combinations, stronger effect = higher value;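 note: cells exposed for 96 h before readout; 0% = vehicle DMSO and 100% = killing by high DMSO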
# [7] = growth inhibition, single agents and combos, HD-MB03, cell-based, BGB or cisplatin IC20 combos, synergistic combos for chromothripsis tumors (AID 1671455; in the data active = inhibition above about 83%;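 note: 0% = vehicle DMSO and 100% = high DMSO as cytotoxic control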); conditions: HD-MB03 medulloblastoma cells, stronger effect = higher value
# [8] = growth inhibition, single agents and combos, UWB1.289, cell-based, BGB or cisplatin combos, synergistic combos for chromothripsis tumors (AID 1671456); conditions: UWB1.289 ovarian carcinoma cells, stronger effect = higher value;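 note: cells exposed to compound for four days; 0% = vehicle DMSO and 100% = killing by high DMSO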
# [9] = growth inhibition, single agents and combos, LFS_MB_2R, cell-based, cisplatin combos, synergistic combos for chromothripsis tumors (AID 1671457); conditions: LFS_MB_2R medulloblastoma cells, stronger effect = higher value;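 note: cells exposed to compound for four days before readout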
# [10] = UWB1.289_BRCA1 ovarian cancer growth, cell-based, BGB or cisplatin combinations (AID 1671459); conditions: UWB1.289 BRCA1 ovarian carcinoma, drug combinations, stronger effect = higher value
# [11] = drug combination toxicity in non-malignant astrocytes – cell-based, BGB or cisplatin IC20 combos, cytotoxicity control for chromothriptic childhood tumor combination screen (AID 1671460); conditions: Human astrocytes, viability inhibition, drug combinations, at 0.5 µM, stronger effect = higher value;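 note: cells exposed to compounds for 96 hours before viability readout; 0% = vehicle and 100% = killing control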
# [12] = rescue of PC12 cells from polyQ htt toxicity – LDH release (AID 1610); conditions: PC12 mutant huntingtin toxicity, final LDH at 4 uM, stronger effect = lower value
# [13] = glutamate excitotoxicity neuroprotectants – cell-based, TUNEL DNA degradation staining, MNGlu (AID 1594; call rule not given here); conditions: motor neurons, glutamate-induced death, at 1 µM, stronger effect = higher value
# [14] = selective SMN2 exon splicing luciferase activators – cell-based, SMN2/SMN1 luciferase reporters (AID 1598; call rule not given here); conditions: SMN2 vs SMN1 luciferase splicing reporter cells, at 10 µM; SMN1 luciferase ratio: measured here: SMN1 luciferase reporter average; SMN2 luciferase ratio: measured here: SMN2 luciferase reporter average, stronger effect = higher value; SMN2/SMN1 luciferase ratio: stronger effect = higher value
# [15] = measured here: combination with BGB at IC20, at 0.5 µM
# [16] = measured here: combination with cisplatin at IC20, at 0.5 µM
# [17] = measured here: combo with BGB at IC20, at 0.5 µM
# [18] = measured here: combo with cisplatin at IC20, at 0.5 µM
# [19] = measured here: inhibition with BGB combination, at 0.05 µM
# [20] = measured here: inhibition with cisplatin combination, at 0.05 µM
# [21] = measured here: combination with cisplatin, at 0.5 µM
# [22] = measured here: combination with cisplatin, at 5 µM
# [23] = BGB combination, concentration series, at 5 µM
# [24] = cisplatin combination, concentration series, at 5 µM
# [25] = measured here: combo with BGB IC20
# [26] = measured here: combo with cisplatin IC20
# Chain of Huntingtin (Homo sapiens) (P42858 whole entry, looked up): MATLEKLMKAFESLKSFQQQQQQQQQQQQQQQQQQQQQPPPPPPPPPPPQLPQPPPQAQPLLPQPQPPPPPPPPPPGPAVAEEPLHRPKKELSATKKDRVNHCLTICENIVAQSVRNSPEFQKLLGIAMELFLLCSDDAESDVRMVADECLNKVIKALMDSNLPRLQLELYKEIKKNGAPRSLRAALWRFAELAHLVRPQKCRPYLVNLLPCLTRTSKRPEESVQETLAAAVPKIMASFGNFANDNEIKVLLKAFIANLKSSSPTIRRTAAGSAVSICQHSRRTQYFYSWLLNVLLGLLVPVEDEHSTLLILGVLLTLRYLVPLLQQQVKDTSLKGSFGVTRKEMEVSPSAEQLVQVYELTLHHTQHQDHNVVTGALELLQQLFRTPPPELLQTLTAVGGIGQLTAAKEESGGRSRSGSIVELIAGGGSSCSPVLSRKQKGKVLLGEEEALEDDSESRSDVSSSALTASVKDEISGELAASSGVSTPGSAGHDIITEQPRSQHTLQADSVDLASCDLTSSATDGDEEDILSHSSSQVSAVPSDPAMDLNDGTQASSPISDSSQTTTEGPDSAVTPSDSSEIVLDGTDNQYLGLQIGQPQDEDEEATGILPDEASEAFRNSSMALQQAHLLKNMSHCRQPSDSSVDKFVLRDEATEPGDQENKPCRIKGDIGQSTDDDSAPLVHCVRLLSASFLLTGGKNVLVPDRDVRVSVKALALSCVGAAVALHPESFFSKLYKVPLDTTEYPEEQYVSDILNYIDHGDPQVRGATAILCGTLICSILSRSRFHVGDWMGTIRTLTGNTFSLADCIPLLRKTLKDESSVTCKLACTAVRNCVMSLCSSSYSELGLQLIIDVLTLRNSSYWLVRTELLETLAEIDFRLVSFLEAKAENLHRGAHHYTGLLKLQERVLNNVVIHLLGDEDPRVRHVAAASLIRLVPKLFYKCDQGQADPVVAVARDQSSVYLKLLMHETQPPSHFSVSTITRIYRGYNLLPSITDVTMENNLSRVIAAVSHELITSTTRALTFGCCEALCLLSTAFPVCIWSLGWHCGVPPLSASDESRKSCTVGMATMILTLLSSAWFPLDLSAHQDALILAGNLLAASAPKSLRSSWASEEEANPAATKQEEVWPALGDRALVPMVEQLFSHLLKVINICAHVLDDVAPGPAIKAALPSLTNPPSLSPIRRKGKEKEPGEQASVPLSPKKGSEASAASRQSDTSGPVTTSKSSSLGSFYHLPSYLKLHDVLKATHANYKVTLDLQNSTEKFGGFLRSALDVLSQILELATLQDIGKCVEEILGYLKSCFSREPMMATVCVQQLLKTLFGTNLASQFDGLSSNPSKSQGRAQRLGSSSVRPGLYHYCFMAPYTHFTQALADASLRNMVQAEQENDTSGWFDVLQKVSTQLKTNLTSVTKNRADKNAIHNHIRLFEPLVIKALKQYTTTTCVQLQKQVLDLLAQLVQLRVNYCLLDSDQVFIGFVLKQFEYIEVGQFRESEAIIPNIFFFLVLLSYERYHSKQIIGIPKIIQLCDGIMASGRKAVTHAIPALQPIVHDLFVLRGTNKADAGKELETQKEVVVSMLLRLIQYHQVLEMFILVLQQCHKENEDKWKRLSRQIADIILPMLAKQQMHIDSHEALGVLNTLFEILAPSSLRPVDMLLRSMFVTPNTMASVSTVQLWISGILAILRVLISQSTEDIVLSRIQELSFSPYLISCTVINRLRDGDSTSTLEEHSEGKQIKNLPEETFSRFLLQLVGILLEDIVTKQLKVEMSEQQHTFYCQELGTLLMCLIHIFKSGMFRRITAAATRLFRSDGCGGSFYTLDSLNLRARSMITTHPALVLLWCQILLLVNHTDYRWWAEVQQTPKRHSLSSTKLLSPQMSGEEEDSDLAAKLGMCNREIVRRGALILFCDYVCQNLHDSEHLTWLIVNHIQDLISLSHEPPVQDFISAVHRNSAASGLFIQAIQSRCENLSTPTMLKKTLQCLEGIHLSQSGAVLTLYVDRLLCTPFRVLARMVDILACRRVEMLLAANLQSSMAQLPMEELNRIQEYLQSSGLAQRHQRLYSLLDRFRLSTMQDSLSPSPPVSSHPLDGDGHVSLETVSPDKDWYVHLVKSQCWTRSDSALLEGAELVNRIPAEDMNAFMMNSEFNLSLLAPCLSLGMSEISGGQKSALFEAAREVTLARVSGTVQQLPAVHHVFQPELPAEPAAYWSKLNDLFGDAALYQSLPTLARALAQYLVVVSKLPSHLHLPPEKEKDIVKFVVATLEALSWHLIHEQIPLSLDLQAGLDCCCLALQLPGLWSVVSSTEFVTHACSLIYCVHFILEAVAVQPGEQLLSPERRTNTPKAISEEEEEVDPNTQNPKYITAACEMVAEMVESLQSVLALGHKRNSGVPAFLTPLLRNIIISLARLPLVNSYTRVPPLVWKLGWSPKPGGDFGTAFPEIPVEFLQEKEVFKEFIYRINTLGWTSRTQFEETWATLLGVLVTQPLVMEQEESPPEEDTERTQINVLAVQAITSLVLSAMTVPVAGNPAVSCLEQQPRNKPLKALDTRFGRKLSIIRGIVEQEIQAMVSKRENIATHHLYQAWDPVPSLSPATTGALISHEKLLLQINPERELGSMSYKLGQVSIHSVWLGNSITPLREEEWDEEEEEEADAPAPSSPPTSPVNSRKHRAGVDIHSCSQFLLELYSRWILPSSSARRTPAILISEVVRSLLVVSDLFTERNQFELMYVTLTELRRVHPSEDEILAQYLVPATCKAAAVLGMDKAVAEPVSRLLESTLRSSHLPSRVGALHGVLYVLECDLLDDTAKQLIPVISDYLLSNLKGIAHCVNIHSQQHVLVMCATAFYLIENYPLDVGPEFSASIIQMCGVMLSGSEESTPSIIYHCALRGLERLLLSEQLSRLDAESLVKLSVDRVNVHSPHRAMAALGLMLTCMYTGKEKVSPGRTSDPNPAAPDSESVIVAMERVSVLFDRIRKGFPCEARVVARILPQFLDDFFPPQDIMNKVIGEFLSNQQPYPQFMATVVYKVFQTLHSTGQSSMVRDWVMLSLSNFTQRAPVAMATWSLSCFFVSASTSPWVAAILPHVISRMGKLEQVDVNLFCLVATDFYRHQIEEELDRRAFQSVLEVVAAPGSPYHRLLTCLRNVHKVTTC
compound,measurement,setting,value
NC(N)=NC(N)=Nc1ccccc1,remaining activity,[1],119% (inactive)
COc1ccc2cc1Oc1ccc(cc1)C[C@H]1c3cc(c(OC)cc3CCN1C)Oc1c(OC)c(OC)cc3c1[C@H](C2)N(C)CC3,fold fluorescence,[2],5.71 [at 80.3 µM] (inactive)
c1coc(CNc2ncnc3nc[nH]c23)c1,outcome,[3],inactive
O=C(CCc1ccc(O)cc1)c1c(O)cc(O)cc1O,outcome,[3],inactive
same,SSMD,[4],2.09
same,cell count,[4],7280
same,plate-normalised HSF1 focus index,[4],1.13 (inactive)
CN1C2CCC1CC(OC(=O)C(CO)c1ccccc1)C2 (centres undefined),outcome,[3],inactive
O=c1c(O)c(-c2ccc(O)cc2O)oc2cc(O)cc(O)c12,aggregation ratio,[5],0.704
O=C(CCc1ccc(O)cc1)c1c(O)cc(O)cc1O[C@@H]1O[C@H](CO)[C@@H](O)[C@H](O)[C@H]1O,outcome,[3],inactive
O=C(/C=C/C=C/c1ccc2c(c1)OCO2)N1CCCCC1,outcome,[3],inactive
CCn1nc(C(=O)O)c(=O)c2cc3c(cc21)OCO3,inhibition,[6]; at 0.5 µM,-51.5% (inactive)
same,inhibition,[6]; [15],-50.7%
same,inhibition,[6]; [16],-58%
same,inhibition,[7]; at 0.5 µM,-4.61% (inactive)
same,inhibition,[7]; [17],-9.5%
same,inhibition,[7]; [18],-2.73%
same,inhibition,[8]; at 0.5 µM,-2.26% (inactive)
same,inhibition,[8]; [19],-31.4%
same,inhibition,[8]; [20],-13.5%
same,inhibition,[9]; at 0.5 µM,-9.44% (inactive)
same,inhibition,[9]; [21],-16.5%
same,inhibition,[9]; [22],-17.7%
same,inhibition,[10]; [23],14%
same,inhibition,[10]; at 0.5 µM,-2.39% (inactive)
same,inhibition,[10]; [24],6.77%
same,inhibition,[11],10.8% (inactive)
same,inhibition,[11]; [25],8.46%
same,inhibition,[11]; [26],10.9%
C1CCc2nnnn2CC1,remaining activity,[1],117% (inactive)
O=C(/C=C/c1ccc(O)c(O)c1)OCCc1ccccc1,remaining activity,[1],122% (inactive)
same,fold fluorescence,[2],6.87 [at 175.9 µM] (inactive)
Cc1cc(O)c2c(c1)C(=O)c1cccc(O)c1C2=O,outcome,[3],inactive
same,SSMD,[4],1.91
same,cell count,[4],7380
same,plate-normalised HSF1 focus index,[4],1.07 (inactive)
O=c1c(O)c(-c2ccc(O)c(O)c2)oc2cc(O)ccc12,inhibition,[6]; at 0.5 µM,3.92% (inactive)
same,inhibition,[6]; [15],-8.68%
same,inhibition,[6]; [16],27.9%
same,inhibition,[7]; at 0.5 µM,-0.08% (inactive)
same,inhibition,[7]; [17],1.14%
same,inhibition,[7]; [18],-0.856%
same,inhibition,[8]; at 0.5 µM,3.05% (inactive)
same,inhibition,[8]; [19],1.82%
same,inhibition,[8]; [20],-4.79%
same,inhibition,[9]; at 0.5 µM,1.64% (inactive)
same,inhibition,[9]; [21],-4.17%
same,inhibition,[9]; [22],-0.986%
same,inhibition,[10]; [23],14.5%
same,inhibition,[10]; at 0.5 µM,1.05% (inactive)
same,inhibition,[10]; [24],19.6%
same,inhibition,[11],10.6% (inactive)
same,inhibition,[11]; [25],1.09%
same,inhibition,[11]; [26],26.6%
O=c1cc(-c2ccccc2)oc2cc(O)cc(O)c12,AC50,[3],20.9 µM (active)
CC[C@H]1OC(=O)[C@H](C)[C@@H](O[C@H]2C[C@@](C)(OC)[C@@H](O)[C@H](C)O2)[C@H](C)[C@@H](O[C@@H]2O[C@H](C)C[C@H](N(C)C)[C@H]2O)[C@](C)(O)C[C@@H](C)C(=O)[C@H](C)[C@@H](O)[C@]1(C)O,outcome,[3],inactive
CC(=O)N[C@@H](CC(=O)O)C(=O)N[C@@H](CCC(=O)O)C(=O)O (Ac-Asp-Glu-OH),remaining activity,[1],82.4% (inactive)
COc1ccc(-c2coc3cc(O)cc(O)c3c2=O)cc1,normalised LDH release,[12],1.03
same,outcome,[3],inactive
O=C1C[C@@H](c2ccc(O)cc2)Oc2cc(O)cc(O)c21,outcome,[3],inactive
COc1c2ccoc2cc2oc(=O)ccc12,inhibition,[6]; at 0.5 µM,-46.9% (inactive)
same,inhibition,[6]; [15],-48%
same,inhibition,[6]; [16],-47.5%
same,inhibition,[7]; at 0.5 µM,-4.51% (inactive)
same,inhibition,[7]; [17],-4.11%
same,inhibition,[7]; [18],-2.34%
same,inhibition,[8]; at 0.5 µM,-2.25% (inactive)
same,inhibition,[8]; [19],-12.4%
same,inhibition,[8]; [20],-7.34%
same,inhibition,[9]; at 0.5 µM,-16.1% (inactive)
same,inhibition,[9]; [21],-10.7%
same,inhibition,[9]; [22],0.771%
same,inhibition,[10]; [23],5.68%
same,inhibition,[10]; at 0.5 µM,-4.34% (inactive)
same,inhibition,[10]; [24],13.5%
same,inhibition,[11],1.97% (inactive)
same,inhibition,[11]; [25],-6.42%
same,inhibition,[11]; [26],7.69%
CN1CCc2c(c3ccccc3n2Cc2ccccc2)C1,protection,[13],49% (active)
same,normalised LDH release,[12],0.901
CC(C(=O)O)c1ccc(N2Cc3ccccc3C2=O)cc1 (centres undefined),SMN1 luciferase ratio,[14],0.71
same,SMN2/SMN1 luciferase ratio,[14],2.02 (active)
same,SMN2 luciferase ratio,[14],1.4
NC(N)=NCCCCN=C(N)N,protection,[13],45% (active)
CN1CCc2cccc3c2C1Cc1ccc(O)c(O)c1-3 (centres undefined),normalised LDH release,[12],0.891
Cc1cc(/C=C/c2ccc3cc(N(C)C)ccc3[n+]2C)c(C)n1-c1ccccc1,aggregation ratio,[5],0.715
C=C1c2c(Cl)ccc(O)c2C(O)=C2C(=O)[C@]3(O)C(O)=C(C(N)=O)C(=O)[C@@H](N(C)C)[C@@H]3[C@@H](O)[C@H]12,aggregation ratio,[5],0.703
CC(C)Cn1c(=O)n(C)c(=O)c2[nH]cnc21,fold fluorescence,[2],4.08 [at 225 µM] (inactive)
COc1cc2ccc(=O)oc2cc1O,normalised LDH release,[12],0.874
